Hit rate of the full screen: of about 48,000 compounds, about 13,000 (27%) showed an effect of 50% or more. The list shows a part of the results.
Each molecule was assayed on Wolbachia pipientis (assay: Anti-Wolbachia Cell-Based Screen). Conditions: 5 µM.
Type: functional
Set-up: scale not given: in the data most compounds retested in dose-response had high values

Structure (SMILES)	Percent Effect [%]
O=C(O)C(F)(F)F.O=C1[C@@H]2CN(Cc3ccccn3)C[C@H]2CCN1c1cncnc1	16.77
c1c[nH]c2nc(C3CCCNC3)nc-2c1 (stereo unspecified)	109
CCn1ccnc1CN1CCCN(C(=O)Cc2ccc(C)nc2)CC1	-2.19
CC(C)c1cc(N2CCC3(CC2)CN(C)CCN3C)ncn1	-0.4054
Cc1nc(C(=O)N[C@H]2COC[C@@H]2N2CCCCC2)cs1	100.8
COCC(=O)NC[C@H]1C[C@@H]2CCN1C[C@@H]2c1cc(-c2cccs2)nn1C	-7.322
COC(=O)CNC(=O)c1cn(Cc2ccccc2F)nn1	4.551
Cc1cc(CN2C[C@@H]3COC[C@]3(CNC(=O)N3CCCC3)C2)no1.O=C(O)C(F)(F)F	-10.59
N#CC1(c2ccccc2)CCN(C(=O)C2CCCN(CC(N)=O)C2)CC1 (stereo unspecified)	-8.527
Cl.O=C(NCC(F)(F)F)C1=NOC2(CCCNC2)C1 (stereo unspecified)	8.664
CCCn1cc(C(=O)NCCS(N)(=O)=O)c2ccccc21	15.61
O=C(c1c[nH]c(=O)c(Cl)c1)N1C[C@@H]2CC[C@H](C1)N(CC1CCC1)C2	97.45
Cc1ccc(-c2noc(CC[C@@H]3CCCN4CCCC[C@H]34)n2)nn1	-24.46
O=C(c1onc2ccccc12)N1CCC2(CCCNC2)C1 (stereo unspecified)	102.5
CN(Cc1ccco1)[C@@H]1CN(Cc2cccnc2)[C@@H]2CCCO[C@H]12.O=C(O)C(F)(F)F.O=C(O)C(F)(F)F.O=C(O)C(F)(F)F	8.312
COCCN1CCN(c2ccc(C)nn2)Cc2ccc(C)nc21.O=C(O)C(F)(F)F.O=C(O)C(F)(F)F	113.9
Cc1n[nH]c2c1C(c1ccsc1)SCC(=O)N2 (stereo unspecified)	0.06284
CS(=O)(=O)c1ccc(CC(=O)N2CCN3CCNC(=O)C3C2)cc1 (stereo unspecified)	-12.31
CCc1ncc(CN(CCc2ccccc2)Cc2cccs2)cn1.O=C(O)CC(O)(CC(=O)O)C(=O)O	50.24
CNC(=O)[C@H]1C[C@@H]2CN(Cc3cccnc3OC)C[C@@H]2N1C(C)=O.O=C(O)C(F)(F)F.O=C(O)C(F)(F)F	92.23
O=C1Nc2ccccc2CC12CCN(CCO)C2 (stereo unspecified)	-5.884
CC[C@H]1CN2CC[C@H]1C[C@@H]2CNCc1ccc(OC)cc1	-6.876

Structure (SMILES)	Percent Effect [%]
CN(C)CCN(C)C[C@H]1CN2CC[C@H]1C[C@@H]2CNC(=O)Nc1ccsc1	9.133
Cc1ccc(CN2C[C@@H]3CN(c4ncccn4)C[C@@H]3C2)cc1.O=C(O)C(F)(F)F	6.326
COCCCN1CCCCC12CC(=O)N(Cc1ccccn1)C2 (stereo unspecified)	-0.9294
O=C(O)C(F)(F)F.O=C(O)C(F)(F)F.O=C(O)C(F)(F)F.c1cnc(NC[C@H]2OC[C@@H]3CCN(Cc4cccnc4)C[C@@H]32)nc1	106.3
Cl.NCC1(c2cccc(Br)c2)CCOCC1	-3.113
CN1CCC(c2cncc(N(C)C)n2)CC1	94.73
O=C(c1ccco1)N1CCO[C@@H]2CNC[C@@H]21	105.9
O=C(O)C(F)(F)F.O=C(O)C(F)(F)F.c1cnc(N2CCN3C[C@H](Oc4cncnc4)C[C@H]3C2)nc1	105.8
COCCN1C(=O)C2(CCN(CC3CC3)CC2)c2ccccc21.O=C(O)C(F)(F)F	100.2
CC(=O)N1CCC(CCNC(C)Cc2ccc(F)cc2)CC1 (stereo unspecified)	3.455
Cc1nc(O)cc(CN2CC=C(c3cnn(-c4ccccc4)c3)CC2)n1	3.563
Cc1ncc2c(c1CNC(=O)C1(C)CC1)CCNC2	-5.654
CN1CCCC(c2ccc(N3CCOCC3)cn2)C1.Cl (stereo unspecified)	96.78
c1ccc(CN2CC[C@H]3CO[C@H](CNc4ncccn4)[C@H]3C2)nc1	-4.696
OCCN1CCN(Cc2cc3c(cc2Br)OCCO3)CC1	1.369
Cc1nc(C)c(CC(=O)N2C[C@@H]3CC[C@H](C2)N(CC2CCC2)C3)c(=O)[nH]1	-4.383
CCCOc1ccc(C2SCC(=O)Nc3c2c(=O)[nH]n3C(C)C)cc1 (stereo unspecified)	107.1
CCN1CC(=O)NCC12CCN(C(=O)c1ccno1)C2.O=C(O)C(F)(F)F (stereo unspecified)	-6.47
COCCN1CCC2(CCCN(c3ncc(F)cn3)C2)C1 (stereo unspecified)	7.957
CC(Cc1c(F)cccc1F)NC(=O)Nc1cnn(CC(N)=O)c1 (stereo unspecified)	0.8263
CN(C)Cc1cncc2c1CCN(CC(=O)N(C)C)C2	91.67
O=C(c1cc(F)cc(F)c1)N1C[C@H]2CNC[C@H]2C1	-1.943

Structure (SMILES)	Percent Effect [%]
Cc1csc([C@H]2C[C@@H]3CCN(Cc4cc(C)on4)C[C@H]3O2)n1	115.5
O=C1CO[C@H]2CN(Cc3cccnc3)C[C@H]2N1	0.8904
CCOCCCNC(=O)c1cn(C(C)(C)C)c2ncccc12	117.9
CC(Cn1ccnc1)NCc1n[nH]c2c1CCC2 (stereo unspecified)	-9.016
Cc1csc([C@H]2C[C@H]3CN(Cc4cc(C)on4)CC[C@@H]3O2)n1.O=C(O)C(F)(F)F	122.4
CN(C)c1nccc(N2CCO[C@H]3CN(Cc4ccsc4)C[C@H]32)n1.O=C(O)C(F)(F)F	12.89
O=C(NCc1ccccn1)[C@]12COC[C@H]1CN(Cc1ccsc1)C2.O=C(O)C(F)(F)F.O=C(O)C(F)(F)F	103
Cl.Cl.O=C(N[C@H]1CN[C@H]2CCCO[C@H]21)c1cccnc1	-6.399
Fc1cnc(N2CCN3C[C@H](Oc4cccnc4)C[C@H]3C2)nc1.O=C(O)C(F)(F)F.O=C(O)C(F)(F)F.O=C(O)C(F)(F)F	90.39
O=C(C1CCC1)N1CC[C@]2(O)CCN(Cc3ncccn3)C[C@@H]2C1	9.794
COc1cccc(CCNCc2c(C)nn(C)c2N(C)C)c1	-6.952
CC(C)(O)c1cn(C[C@H]2C[C@@H]3CCN2C[C@@H]3C(=O)N2CCOCC2)nn1	-10.14
CCC(CC)CN1CCC2(CCCN(c3ncccn3)C2)C1 (stereo unspecified)	-25.35
N#Cc1cccc(CN2CCO[C@@H]3CNC[C@@H]32)c1	-0.4846
COCCCN1CCCC12CCN(c1ncccn1)CC2.O=C(O)C(F)(F)F	8.313
O=C(C[C@@H]1COC[C@H]2CN(Cc3cccnc3)C[C@@H]12)NCC1CC1.O=C(O)C(F)(F)F.O=C(O)C(F)(F)F	115.9
Cc1cc(C)n2nc(C(=O)N[C@H]3C[C@H]4CN(C)CCN4C3)cc2n1	-14.62
CCC(CC)C(=O)N1CCOC2(CNC2)C1	-30.77
Cc1nc(COC[C@H]2CC[C@H]3NCC[C@H]3O2)cs1.Cl.Cl	-19.37
Cc1nc(CN2CC[C@H]3[C@H]2CCN3c2ncccn2)cs1.O=C(O)C(F)(F)F.O=C(O)C(F)(F)F.O=C(O)C(F)(F)F	-7.266
Cc1ccc(C(=O)N2C[C@H](N3CCOCC3)[C@@H]3OCCC[C@@H]32)cn1.O=C(O)C(F)(F)F.O=C(O)C(F)(F)F	103.6
CN(C)c1nccc(N(C)C2CCN(CC3CCOC3)CC2)n1 (stereo unspecified)	-1.947
